Experimental data reported in PubChem BioAssay (NCATS).
Records with an inconclusive call do not appear. Entries that show only a call come without a potency. Values without a mark were called inactive. The source made the active and inactive calls. Calls follow the shape of the dose curve; as a rule, active = well fitted curve in the direction sought with a large enough effect; inconclusive = small, poorly fitted or top-dose-only effect, or another doubt; inactive = no such curve, though single readings can be large; an effect the other way counts as inactive or inconclusive.

Experiments:
[1] = biological target: Rap guanine nucleotide exchange factor 3 (Homo sapiens) (UniProt O95398); experiment: Confirmatory qHTS for antagonist of cAMP-regulated guanine nucleotide exchange factor 3 (EPAC1) (AID 1645880); conditions: EPAC1 Rap1B-BODIPY-GDP exchange, fluorescence; activity, negative = inhibition: at 115 µM (top of the series); also: nearly all actives have a fitted effect of over 55% in size; also: potency is read from the fitted curve at half-maximal effect
Sequence of Rap guanine nucleotide exchange factor 3 (Homo sapiens) (O95398 whole entry, looked up): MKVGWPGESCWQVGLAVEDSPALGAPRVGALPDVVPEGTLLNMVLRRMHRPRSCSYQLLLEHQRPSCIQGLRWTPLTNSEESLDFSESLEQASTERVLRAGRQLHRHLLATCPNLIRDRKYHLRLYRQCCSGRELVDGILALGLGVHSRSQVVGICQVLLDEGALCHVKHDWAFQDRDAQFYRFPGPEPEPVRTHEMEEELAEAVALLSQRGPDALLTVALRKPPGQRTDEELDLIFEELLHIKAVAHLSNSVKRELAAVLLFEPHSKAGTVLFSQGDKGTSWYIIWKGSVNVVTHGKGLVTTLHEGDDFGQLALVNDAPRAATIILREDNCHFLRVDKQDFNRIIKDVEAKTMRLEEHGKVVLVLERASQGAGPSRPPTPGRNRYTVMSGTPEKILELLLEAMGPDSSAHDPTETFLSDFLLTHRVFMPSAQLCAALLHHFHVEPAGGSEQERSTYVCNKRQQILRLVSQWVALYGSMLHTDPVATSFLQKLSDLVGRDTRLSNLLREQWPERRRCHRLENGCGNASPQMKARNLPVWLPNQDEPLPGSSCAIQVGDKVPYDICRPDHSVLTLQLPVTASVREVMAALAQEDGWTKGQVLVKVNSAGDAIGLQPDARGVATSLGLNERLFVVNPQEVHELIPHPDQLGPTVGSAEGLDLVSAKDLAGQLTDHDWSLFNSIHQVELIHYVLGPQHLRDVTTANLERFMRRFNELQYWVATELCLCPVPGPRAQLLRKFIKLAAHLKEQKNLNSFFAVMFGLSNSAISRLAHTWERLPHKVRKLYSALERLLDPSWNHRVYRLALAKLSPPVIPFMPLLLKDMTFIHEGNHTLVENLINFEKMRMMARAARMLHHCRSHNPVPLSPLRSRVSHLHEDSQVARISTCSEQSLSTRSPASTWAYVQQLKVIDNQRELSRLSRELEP
In short: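 Nucleotide exchange uses 100 nM EPAC1, 250 nM RAP1B-BODIPY-GDP and 50 uM GDP, with compounds in a concentration-titration series. After 5 min at room temperature, fluorescence (480 nm ex/540 nm em) is read every 5 min for 30 min. Data are normalized to control ATA and DMSO.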

[2] = biological target: Rap guanine nucleotide exchange factor 3 (Homo sapiens) (UniProt O95398); experiment: Confirmatory qHTS for agonist of cAMP-regulated guanine nucleotide exchange factor 3 (EPAC1) (AID 1645881);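 also: EPAC1 catalysed release of BODIPY-GDP from Rap1B seen as fluorescence loss; nearly all actives have a fitted effect of over 75% in size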
[3] = biological target: Rap guanine nucleotide exchange factor 4 (Homo sapiens) (UniProt Q8WZA2); experiment: Confirmatory qHTS for agonist of cAMP-regulated guanine nucleotide exchange factor 4 (EPAC2) (AID 1645884);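 also: nucleotide exchange releases bodipy-GDP from Rap1 and this lowers its fluorescence; nearly all actives have a fitted effect of over 65% in size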
Sequence of Rap guanine nucleotide exchange factor 4 (Homo sapiens) (Q8WZA2 whole entry, looked up): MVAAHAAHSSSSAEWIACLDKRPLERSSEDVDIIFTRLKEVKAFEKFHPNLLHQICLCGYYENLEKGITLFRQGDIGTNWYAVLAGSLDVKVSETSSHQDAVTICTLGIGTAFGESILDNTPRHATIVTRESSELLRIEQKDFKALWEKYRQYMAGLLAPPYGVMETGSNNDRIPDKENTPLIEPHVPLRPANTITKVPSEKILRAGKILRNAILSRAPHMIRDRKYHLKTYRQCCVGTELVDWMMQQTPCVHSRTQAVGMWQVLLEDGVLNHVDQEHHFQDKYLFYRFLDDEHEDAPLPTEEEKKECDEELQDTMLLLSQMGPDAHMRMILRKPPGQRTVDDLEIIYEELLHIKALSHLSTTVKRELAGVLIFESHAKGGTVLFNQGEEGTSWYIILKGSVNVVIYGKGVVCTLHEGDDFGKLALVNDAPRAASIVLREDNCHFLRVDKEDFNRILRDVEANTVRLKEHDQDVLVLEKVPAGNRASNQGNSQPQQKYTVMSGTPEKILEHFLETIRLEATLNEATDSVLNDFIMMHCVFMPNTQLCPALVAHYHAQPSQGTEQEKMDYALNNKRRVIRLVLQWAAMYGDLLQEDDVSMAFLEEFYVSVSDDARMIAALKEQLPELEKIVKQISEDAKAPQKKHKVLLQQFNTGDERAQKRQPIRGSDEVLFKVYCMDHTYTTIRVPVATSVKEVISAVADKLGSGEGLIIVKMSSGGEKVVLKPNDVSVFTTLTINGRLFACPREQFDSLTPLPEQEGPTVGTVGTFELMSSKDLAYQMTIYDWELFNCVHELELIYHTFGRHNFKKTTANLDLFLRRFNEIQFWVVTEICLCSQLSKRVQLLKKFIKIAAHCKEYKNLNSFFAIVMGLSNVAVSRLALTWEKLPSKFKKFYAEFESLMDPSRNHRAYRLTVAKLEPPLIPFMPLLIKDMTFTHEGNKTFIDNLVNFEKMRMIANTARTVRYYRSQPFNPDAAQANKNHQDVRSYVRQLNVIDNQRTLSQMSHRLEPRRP

[4] = biological target: Rap guanine nucleotide exchange factor 4 (Homo sapiens) (UniProt Q8WZA2); experiment: Confirmatory qHTS for antagonist of cAMP-regulated guanine nucleotide exchange factor 4 (EPAC2) (AID 1645885); also: nearly all actives have a fitted effect of over 25% in size; also: potency is read from the fitted curve at half-maximal effect
[5] = biological target: Rap guanine nucleotide exchange factor 3 (Homo sapiens) (UniProt O95398); experiment: Counterscreen qHTS for antagonist of cAMP-regulated guanine nucleotide exchange factor 3 (EPAC1) (AID 1645888);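 also: fluorescence loss as bound BODIPY-GDP is released from Rap1B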
In short: (§1)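 Rap1B–BODIPY-GDP (250 nM) with 50 uM GDP; compounds pin-transferred to 9.74 nM–152 uM final (activator) or from 7.32 nM upwards (inhibitor). Fluorescence Ex/Em 480/540 nm read at 5 and 30 min, then after adding cAMP or buffer, at room temperature.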

[6] = biological target: Rap guanine nucleotide exchange factor 3 (Homo sapiens) (UniProt O95398); experiment: Counterscreen qHTS for agonist of cAMP-regulated guanine nucleotide exchange factor 3 (EPAC1) (AID 1645889); also: nearly all actives have a fitted effect of over 40% in size; also: potency is read from the fitted curve at half-maximal effect
In short: as §1

Compound | Potency [1] | Potency [2] | Potency [3] | Potency [4] | Potency [5] | Potency [6] | activation [3] | activity change, negative = inhibition [5] | activation [6] | outcome [4]
O=C1CCc2cc(NS(=O)(=O)c3ccc([N+](=O)[O-])cc3)cc3c2N1CC3 | inactive | inactive | inactive | inactive | inactive | inactive | – | – | – | –
CCOC(=O)c1c(NC(=O)c2ccccc2OCC)sc2c1CCC(CC)C2 (centres undefined) | inactive | inactive | inactive | inactive | inactive | inactive | – | – | – | –
O=C(O)CSc1cc(C(=O)c2ccccc2O)cn2c(=O)c3c(-c4ccccc4)csc3nc12 | inactive | inactive | – | inactive | – | – | -8.3% [at 17.1 µM, percent relative to cAMP agonist control] | -7.65% [at 30.8 µM] | 17.9% [at 30.8 µM] | –
COc1ccc(OCC(=O)OCCNC(=O)c2cccnc2)cc1 | inactive | inactive | – | inactive | – | – | -1.04% [at 17.1 µM, percent relative to cAMP agonist control] | -8.99% [at 30.8 µM] | 0.499% [at 30.8 µM] | –
N#C/C(=C\C1=C(N2CCOCC2)C(=C/c2cccc([N+](=O)[O-])c2)/CC1)C(=O)Nc1ccccc1F | 47.8 µM (active) | inactive | inactive | inactive | inactive | inactive | – | – | – | –
C=CCOc1ccc(C2N3CC4(CC)CN2CC(CC)(C3)C4=O)cc1 (centres undefined) | inactive | inactive | – | inactive | – | – | 6.19% [at 17.1 µM, percent relative to cAMP agonist control] | -3.19% [at 30.8 µM] | 36.6% [at 30.8 µM] | –
Cc1ccc(NC(=O)CN2C(=O)C(c3ccc(C(C)(C)C)cc3)=NC2(C)C)cc1 | inactive | inactive | inactive | inactive | inactive | inactive | – | – | – | –
Cc1ccc(C)c(S(=O)(=O)Nc2ccc(C(=O)NCC(c3ccco3)N(C)C)cc2)c1 (centres undefined) | inactive | inactive | – | inactive | – | – | 5.83% [at 17.1 µM, percent relative to cAMP agonist control] | -1.62% [at 30.8 µM] | 6.54% [at 30.8 µM] | –
O=C1/C(=C\c2ccc(O)c(O)c2)C(c2ccccc2)=NN1c1ccccc1 | 16.9 µM (active) | inactive | inactive | inactive | inactive | inactive | – | – | – | –
CC(=O)Nc1cc(C(=O)NCc2ccco2)ccc1Sc1ccc(C)cc1 | inactive | inactive | – | inactive | – | – | 3.77% [at 17.1 µM, percent relative to cAMP agonist control] | -18.4% [at 30.8 µM] | 6.12% [at 30.8 µM] | –
COC(=O)CCNC(=O)NC(CCC(C)C)c1c(-n2cccc2)sc2c1CCN(C)C2 (centres undefined) | inactive | inactive | inactive | inactive | inactive | inactive | – | – | – | –
CCC(C)Sc1nc2c(c(=O)[nH]c(=O)n2C)n1CC(O)COc1cccc2ccccc12 (centres undefined) | inactive | inactive | inactive | inactive | inactive | inactive | – | – | – | –
COc1ccc(-c2ccc(C(=O)NCCN3CCOCC3)c3occc23)c(C)c1 | inactive | inactive | inactive | inactive | inactive | inactive | – | – | – | –
COc1cc(/C=C2\SC(=S)N(CC(=O)O)C2=O)ccc1OS(=O)(=O)c1ccc(C)cc1 | 23.9 µM (active) | inactive | inactive | inactive | inactive | inactive | – | – | – | –
CCc1ccc(NC(=O)COC(=O)CCC2CCCC2)cc1 | inactive | inactive | inactive | inactive | inactive | inactive | – | – | – | –
Cc1c2cn[nH]c(=O)c2c(C)n1-c1ccccc1 | inactive | inactive | inactive | inactive | inactive | inactive | – | – | – | –
CNC(=O)COC(=O)c1cc(-c2ccco2)nc2ccccc12 | 23.9 µM (active) | inactive | inactive | inactive | inactive | 50.1 µM (active) | – | – | – | –
CSCCC(NS(=O)(=O)c1ccc2c(c1)OCCO2)C(=O)N(C)Cc1ccc(F)cc1 (centres undefined) | inactive | inactive | – | inactive | – | – | 1.67% [at 17.1 µM, percent relative to cAMP agonist control] | -2.77% [at 30.8 µM] | 5.06% [at 30.8 µM] | –
O=S(=O)(Nc1cc2nc3ccccc3nc2n1Cc1ccccc1)c1ccc(Cl)cc1 | 9.53 µM (active) | inactive | inactive | 37.9 µM (active) | inactive | inactive | – | – | – | –
CCc1ccc(NC(=O)CSc2nc(-c3ccccc3)c(C#N)c(=O)[nH]2)cc1 | 75.7 µM (active) | inactive | inactive | – | inactive | inactive | – | – | – | inactive [at 12.7 µM]

Compound | Potency [1] | Potency [2] | Potency [3] | Potency [4] | Potency [5] | Potency [6] | activation [3] | activity change, negative = inhibition [5] | activation [6] | outcome [4]
CCCCn1cc2c(c1-c1ccccc1Br)c(=O)n(C)c(=O)n2C | inactive | inactive | inactive | inactive | inactive | inactive | – | – | – | –
COc1ccc(C2CC(c3cccs3)=NN2C(=O)c2ccco2)cc1OC (centres undefined) | inactive | inactive | – | inactive | – | – | 4.11% [at 17.1 µM, percent relative to cAMP agonist control] | -16.2% [at 30.8 µM] | 31.8% [at 30.8 µM] | –
CCC(COC)Oc1cc(NCc2ccccc2)c2ncn(C(C)C)c2c1 (centres undefined) | inactive | inactive | inactive | inactive | inactive | 7.94 µM (active) | – | – | – | –
N#Cc1c(Nc2ccccc2)sc(C(=O)c2ccccc2)c1N | inactive | inactive | – | inactive | – | – | 9.46% [at 17.1 µM, percent relative to cAMP agonist control] | 13.4% [at 30.8 µM] | 19.9% [at 30.8 µM] | –
Cc1ccc(Cc2cnc(N3C(=N)SC(c4ccccc4)C3=O)s2)cc1 (centres undefined) | inactive | inactive | – | inactive | – | – | 9.77% [at 17.1 µM, percent relative to cAMP agonist control] | -12.3% [at 30.8 µM] | 27.7% [at 30.8 µM] | –
O=c1c2cc([N+](=O)[O-])cc([N+](=O)[O-])c2[nH]n1-c1ccccc1 | 35.5 µM (active) | inactive | – | inactive | – | – | 3.37% [at 17.1 µM, percent relative to cAMP agonist control] | -31.5% [at 30.8 µM] | 10.6% [at 30.8 µM] | –
COc1ccc(Cl)cc1NC(=O)CN1CCc2ccccc21 | inactive | inactive | – | inactive | – | – | 2.78% [at 17.1 µM, percent relative to cAMP agonist control] | -6.37% [at 30.8 µM] | 14.8% [at 30.8 µM] | –
Cc1ccc(C(=O)/C=C/c2cc(Br)cc(Br)c2O)o1 | 26.9 µM (active) | inactive | inactive | inactive | inactive | inactive | – | – | – | –
Cn1cc(C(=O)C(=O)N2CCCCC2)c2ccccc21 | inactive | inactive | inactive | inactive | inactive | inactive | – | – | – | –
Cc1nc(-[n+]2nc(-c3ccncc3)nn2-c2ccccc2)sc1C | 22.4 µM (active) | inactive | – | inactive | – | – | 5.19% [at 17.1 µM, percent relative to cAMP agonist control] | -23.3% [at 30.8 µM] | 2.91% [at 30.8 µM] | –
CCCCc1nc(SCCOC)c2c(=O)n(C)c(=O)n(C)c2n1 | inactive | inactive | – | inactive | – | – | 4.93% [at 17.1 µM, percent relative to cAMP agonist control] | -15.9% [at 30.8 µM] | -0.239% [at 30.8 µM] | –
Cc1cccc(C(=O)Nc2cc(S(=O)(=O)N3CCOCC3)ccc2N2CCCC2)c1 | inactive | inactive | inactive | inactive | inactive | inactive | – | – | – | –
CCOc1ccc(/C=C2\SC(=S)NC2=O)cc1OC | 15.1 µM (active) | inactive | inactive | inactive | inactive | inactive | – | – | – | –
Cc1c(C(=O)N2CCC2)oc2ccc(Br)cc12 | inactive | inactive | inactive | 33.8 µM (active) | inactive | inactive | – | – | – | –
COc1cc(C(C)=O)ccc1COc1ccc(C(=O)O)cc1OC | inactive | inactive | – | inactive | – | – | 7.71% [at 17.1 µM, percent relative to cAMP agonist control] | -10.4% [at 30.8 µM] | -0.313% [at 30.8 µM] | –
O=C(NCc1ccc(F)cc1)C(c1cccnc1)N(C(=O)c1csnn1)c1ccccc1 (centres undefined) | inactive | inactive | – | inactive | – | – | -0.815% [at 17.1 µM, percent relative to cAMP agonist control] | -0.606% [at 30.8 µM] | 5.08% [at 30.8 µM] | –
COC(=O)c1cc2occc2n1Cc1cccc(C)c1 | inactive | inactive | inactive | inactive | inactive | inactive | – | – | – | –
Cc1ccc(OCCn2c(=O)n(C)c3ccccc32)cc1 | inactive | inactive | inactive | 67.5 µM (active) | inactive | inactive | – | – | – | –
Cc1nn(C(=O)c2ccco2)c(C)c1Sc1ccccc1 | inactive | inactive | inactive | 10.7 µM (active) | inactive | inactive | – | – | – | –
